Data reported in PubChem BioAssay AID1117359 (Southern Research Institute, 2015).
In all, about 1,500 compounds went through this assay and about 460 (31%) were called active.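 How the source made its calls: active means viability at or below 80% at any tested concentration, marking the compound as toxic; inactive means the rest.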 Not all results are given here. Entries with a potency or affinity are not part of this list.

Assay: viability loss in THP-1 monocytes – THP-1 cells, cytotoxicity control for Vif-APOBEC3G degradation inhibitor project, dose response (AID 1117359)
Details: THP-1 viability, CellTiter-Glo luminescence, 72 h; series mostly up to 40 µM

SMILES	outcome
CC1(OC(=O)CCc2ccccc2)C(=O)C=C2C=C(c3ccsc3)OC=C2C1=O (stereo not given)	inactive
CCOC(=O)C1(Cc2ccc(OC)cc2)CCN(C(=O)Cc2cccnc2)CC1	inactive
CCOc1ccc(-n2c(SCC(=O)Nc3cc(C)on3)nnc2-c2c[nH]c3ccccc23)cc1	inactive
O=C(CC(=O)NN=Cc1ccc2c(c1)CCC2)NN=Cc1ccc2c(c1)CCC2	inactive
COc1cc2ccccc2nn1	inactive
C/C(=N\NC(=O)c1ccc(NS(=O)(=O)c2cccs2)cc1)c1ccccc1	inactive
CCN1CCN(C(=O)C2COc3ccccc3O2)CC1 (stereo not given)	inactive
O=C(COC(=O)c1ccc(NS(=O)(=O)c2cccs2)cc1)NCc1ccco1	inactive
O=C(O)CCc1ccc(-c2cccs2)n1-c1ccc(C(=O)O)cc1	inactive
O=C(c1ccc(=O)oc1)N1CCCc2ccccc21	inactive
O=C(Cc1ccccn1)c1ccncc1	inactive
Cc1cc(O)ccc1-c1cnc2ccccc2n1	inactive
Cc1cc(/C=C2\SC(=S)NC2=O)c(C)n1-c1ccc(O)cc1	inactive
O=C(NCC1CCCO1)c1cc2ccccc2oc1=O (stereo not given)	inactive
NS(=O)(=O)c1ccc(CCNC(=O)CCS(=O)(=O)c2ccc(Br)cc2)cc1	inactive
CC(OC(=O)/C=C/c1ccco1)C(=O)NC1CCCCC1 (stereo not given)	inactive
CC(=O)Nc1ccc(NC(=O)C(C)OC(=O)CCc2c[nH]c3ccccc23)cc1 (stereo not given)	inactive
O=c1ccc2c(-c3ccccc3S(=O)(=O)O)c3ccc(O)c(O)c3oc-2c1O	inactive
CCOc1ccccc1C(O)C1=CC(=O)c2ccccc2C1=O (stereo not given)	inactive
CCOc1cccc(C(=O)Nc2ccccc2OC(F)F)c1	inactive
CC(=O)Nc1nnc(SCC(=O)N2CCCc3ccccc32)s1	inactive
O=C(Nc1ccc(F)c(Cl)c1)c1cccnc1	inactive

SMILES	outcome
Clc1ccc2c(c1)nc1n2CCCC1	inactive
FC(F)Oc1ccccc1NC(=S)Nc1cccnc1	inactive
CN(C)c1nc(N)nc(CSc2nc3c(c(=O)n(C)c(=O)n3C)n2Cc2ccccc2F)n1	inactive
CCS(=O)(=O)c1ccc2oc(Nc3cccc(OC)c3)nc2c1	inactive
CC1CCN(S(=O)(=O)c2ccc(C(=O)NCc3ccc4c(c3)OCO4)cc2)CC1	inactive
CC(C)(C)c1nnc(NC(=O)c2ccc(Cl)nc2)s1	inactive
CCn1c(C)nc2cc(C(=O)N/N=C/c3ccc(O)c(O)c3O)ccc21	inactive
Cc1cccc(N/N=C/c2ccc(O)c(O)c2O)c1	inactive
Cc1cc(C)c2c(c1)[C@@H]1C=CC[C@@H]1[C@H](c1ccc(S(=O)(=O)N3CCOCC3)cc1)N2	inactive
Cc1oc(-c2ccccc2)nc1C(=O)OCC(=O)NCc1ccc(F)cc1	inactive
CCC1(C(N)=O)CC2C=CC1C2 (stereo not given)	inactive
Cc1ccc(NC(=O)CCCCCC2NC(=O)NC2C)cc1 (stereo not given)	inactive
O=C(CN1C(=O)c2ccccc2C1=O)NCC(=O)OCC(=O)c1cccc([N+](=O)[O-])c1	inactive
C=C(C)C(=O)Nc1ccc2c(c1)OCCOCCOCCO2	inactive
O=C(O)CCc1ccc(S(=O)(=O)Nc2cc(C(F)(F)F)ccc2N2CCCC2)cc1	inactive
CCCCNC(=O)CN1C(=O)CSc2ccc(S(=O)(=O)N3CCOCC3)cc21	inactive
CCNC(=S)Nc1ccc(N(c2ccccc2)C(C)C)cc1	inactive
CCN(CC)c1ccc(NC(=O)c2c(C)noc2C)cc1	inactive
CCCC(=O)NNC(=O)Nc1ccccc1	inactive
Cc1c(Cl)cccc1NC(=O)CC(Cc1ccccc1)C(=O)O (stereo not given)	inactive
CSc1nc(N2CCOCC2)c2c3c(sc2n1)CCC3	inactive
Cc1nn(CC(=O)Nc2ccccn2)c(C)c1Br	inactive

SMILES	outcome
CC(=O)c1ccc(N2CCN(C(=O)c3ccc4c(c3)OCO4)CC2)cc1	inactive
CC(C)(CS(=O)(=O)[O-])NC(=O)CC[N+](C)(C)CCO	inactive
CCOc1cc(N2CCOCC2)c(OCC)cc1NC(=O)CSc1ncn[nH]1	inactive
CCOc1ccc(S(=O)(=O)N2CC(=O)Nc3ccccc32)cc1C#N	inactive
O=C(N/N=C/C=C/c1ccco1)c1cccs1	inactive
O=C(CSc1nc2cc([N+](=O)[O-])ccc2n1-c1ccccc1)NCc1ccc2c(c1)OCO2	inactive
COCCCN1C(=O)N(c2ccc(F)cc2)C(=O)C1CC(=O)Nc1ccc(OC)cc1 (stereo not given)	inactive
Cc1ccc(S(=O)(=O)OCC(=O)Nc2ccc(C(=O)O)c(O)c2)cc1	inactive
CC(C)CCN1CCN(Cc2cccn2-c2cccnc2)CC1CCO (stereo not given)	inactive
NS(=O)(=O)c1ccc(NC(=O)COC(=O)c2cc(Cl)ccc2[N+](=O)[O-])cc1	inactive
Cc1cc(NC(=O)C2CCCC2)n(-c2nc3ccccc3[nH]2)n1	inactive
CCN(c1ccc(NC(=O)COC(=O)c2ccc([N+](=O)[O-])o2)cc1)C(C)C	inactive
CSc1ccc(/C=N/n2c(C3CCCCC3)n[nH]c2=S)cc1	inactive
NS(=O)(=O)c1ccc(N=Nc2ccc(=O)[nH]c2O)cc1	inactive
O=C(O)c1cccc2c1Oc1ccccc1S2(=O)=O	inactive
CC(C)(C)CN1CCNC(=O)C1CC(=O)NCCc1ccccc1C(F)(F)F (stereo not given)	inactive
CCCCC1=CC2=CC(=O)C(C)(OC(=O)C3CCCC3)C(=O)C2=CO1 (stereo not given)	inactive
Cc1cccc(OCc2nc(C)cc(=O)[nH]2)c1	inactive
OC(c1ccc(Cl)cc1)C(O)c1nc2ccccc2[nH]1 (stereo not given)	inactive
COc1ccc(NC(=O)c2cc(-c3ccco3)nc3ccccc23)cc1S(=O)(=O)N1CCOCC1	inactive
COc1ccc(N(CC(=O)NCc2ccccc2C)S(=O)(=O)c2ccc(C)cc2)cc1OC	inactive
CCc1cccc(CC)c1-n1c(SCC(=O)N2CCCc3ccccc32)nc(O)cc1=O	inactive

SMILES	outcome
CCc1ccc(-c2nc(SCC(=O)NC3CCS(=O)(=O)C3)n[nH]2)cc1 (stereo not given)	inactive
O=C(CSc1ncnc2ccccc12)Nc1cccc(S(=O)(=O)N2CCOCC2)c1	inactive
O=C(CCCCCCC(=O)NCc1ccccc1)NCc1ccccc1	inactive
COc1ccccc1NC(=O)CN(Cc1ccco1)C(=O)c1cccs1	inactive
CC1(C)Cc2c(cnn2-c2ccccc2)C(NC(=O)CCCN2CCCCC2=O)C1 (stereo not given)	inactive
CCOC(=O)c1ccc(CC(=O)c2ccc(O)c(O)c2O)o1	inactive
O=C(NNC(=O)c1ccccc1F)c1cccc(-n2cccc2)c1	inactive
Cc1ccc(C(=O)NNS(=O)(=O)c2ccc(F)cc2)cc1	inactive
CN(C(=O)c1ccc(OC2CCN(S(=O)(=O)N(C)C)CC2)cc1)C1CCCCC1	inactive
CCOC(=O)Cn1c(=O)c2c(nc3n2CCN3Cc2ccccc2)n(C)c1=O	inactive
O=C(Cc1ccc2c(c1)OCCO2)N1CCN(S(=O)(=O)c2cccs2)CC1	inactive
COc1ccc(N2CCC(CNS(=O)(=O)c3cccc(C(F)(F)F)c3)C2)cc1 (stereo not given)	inactive
CN(C)/C=N/NC(=O)c1ccccc1Cl	inactive
O=c1cc(OCc2ccccc2)cc[nH]1	inactive
O=C(Nc1ccc(COc2ccccc2)cc1)Oc1ccccc1N1CCOCC1	inactive
COC(=O)c1ccc(COc2ccc(/C=N/Nc3cccc(C(=O)O)c3)cc2)cc1	inactive
C[C@H](NC(=O)OCc1ccccc1)C(=O)NNC(=O)[C@H](C)NC(=O)OCc1ccccc1	inactive
CCN(CC(=O)Nc1c(F)cccc1F)C(=O)c1cccc(-n2cccc2)c1	inactive
CCCCC1=CC2=C(c3ccco3)C(=O)C(C)(OC(=O)c3ccc(OC)cc3)C(=O)C2=CN1CCCCO (stereo not given)	inactive
CC(=O)Nc1ccc(C=C(C#N)c2ccc(C)cc2)cc1	inactive
CCOc1ccc(CCNC(=O)C2CC(C)=CCC2C(=O)O)cc1OCC (stereo not given)	inactive
CCCCc1cc(=O)oc2cc(OCC(=O)N(CC)CC)c(Cl)cc12	inactive

SMILES	outcome
C[C@H](NC(=O)NCc1cccs1)C(=O)O	inactive
CSc1cccc(NC(=O)C(C)C)c1	inactive
CCOC(=O)c1cc2c(c(CCO)n1)[C@H](CCO)N(S(=O)(=O)C(C)(C)C)C2	inactive
Cc1oc(/N=C/c2cccc3ccccc23)c(C#N)c1C	inactive
CCN1CCN(Cc2cc(=O)oc3ccc(C)cc23)CC1	inactive
COC(=O)C(Cc1c[nH]c2ccccc12)NC(=O)C(C)C (stereo not given)	inactive
Cc1ccc(NC(=O)C(C)Sc2nc3nc(C)cc(C)n3n2)cc1 (stereo not given)	inactive
O=S(=O)(c1ccc2nc(-c3ccco3)c(-c3ccco3)nc2c1)N1CCOCC1	inactive
Cc1ccc(CNC(=O)CN(c2cccc([N+](=O)[O-])c2)S(C)(=O)=O)cc1	inactive
CC(NC(=O)C(NS(=O)(=O)c1cccs1)C(C)C)c1ccc(S(N)(=O)=O)cc1 (stereo not given)	inactive
Cc1cc(=O)nc2c3ccccc3n(C(C)C(=O)NCCC(C)C)n12 (stereo not given)	inactive
Cc1cc(C)cc(N(CCC#N)C(=O)CSc2nc3nc(C)cc(C)n3n2)c1	inactive
Cc1ccc(OCc2ccc(C(=O)NN)o2)cc1C	inactive
Cc1c(NC(=O)COC(=O)c2ccccc2Cl)c(=O)n(-c2ccccc2)n1C	inactive
NC(=O)c1ccc(NC(=O)CSc2nc3ccccc3c(=O)n2CCCN2CCOCC2)cc1	inactive
O=C(NC1CCCCC1)C(c1ccc(Cl)cc1)N(C(=O)c1ccccn1)c1cccnc1 (stereo not given)	inactive
Cc1ccccc1Cn1cc(NC(=O)c2cc(C3CC3)on2)cn1	inactive
O=C(c1cccc(S(=O)(=O)N2CCCC2)c1)N1CCOCC1	inactive
COc1ccc(NC(=S)N(CCCN2CCCC2)Cc2ccco2)cc1	inactive
CCOC(=O)C1(Cc2ccc(OC)cc2)CCN(C(=O)c2cccc3nccnc23)CC1	inactive
CCOc1ccc(-n2c(C)nc(O)c2N=Nc2ccccc2)cc1	inactive
COc1cccc(NC(=O)Nc2nnc(N3C(C)CCCC3C)s2)c1 (stereo not given)	inactive
